This note sets out measurements from PubChem BioAssay (NCI).

About 83,000 compounds went through this panel and 20% of them were active in at least one assay; those are over-represented in the sample as a whole.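 Activity criterion: percent growth below 10, measured after cells in 96-well plates were exposed to a single compound concentration for 48 hours.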 Unmarked numbers belong to inactive results. Active and inactive are the calls of the source.

Test systems include NCI-H23 lung; NCI-H226 lung; NCI-H322M lung; HOP-62 NSCLC; NCI-H460 lung; HOP-92 NSCLC; NCI-H522 lung; A549/ATCC NSCLC; 786-0 renal; COLO 205 colon.
Holding throughout (assay): NCI-60 one-dose screen, 48 h (100 = growth as untreated, 0 = no growth, -100 = all killed)
Holding throughout (conditions): 10 µM unless noted

Take `COc1cc(-c2nc3occn3c2-c2ccnc(NCCCNS(=O)(=O)c3ccc(O)cc3)n2)ccc1F`: the growth in the experiment with NCI-H23 lung is 92.6%; with NCI-H226 lung, 96.8%; in the experiment with NCI-H322M lung, 113%; in the experiment on HOP-62 NSCLC it was 95%; with NCI-H460 lung it was 102%; in the experiment with HOP-92 NSCLC, 86.7%. In addition, the growth was 72.4% in the experiment with NCI-H522 lung, 94.3% in the experiment on A549/ATCC NSCLC, 122% in the experiment with 786-0 renal and 45% in the experiment with COLO 205 colon.

Turning to `OCc1cc(CN2CCCCC2)c(O)c2ncccc12`, the growth in the experiment with NCI-H23 lung was 75.8%; in the experiment on NCI-H226 lung, 67.5%; in the experiment with NCI-H322M lung it was 25.9%; with HOP-62 NSCLC, 35.8%; in the experiment on NCI-H460 lung, 20.7%; with HOP-92 NSCLC it was 71.9%. In addition, the growth was 80.7% in the experiment with NCI-H522 lung, 57.8% in the experiment with A549/ATCC NSCLC, 57.9% in the experiment with 786-0 renal and 47% in the experiment on COLO 205 colon.

Regarding `Cc1c(C(C)(C)O)cn2ncnc(Oc3ccc(NC(=O)Nc4ccc(Cl)c(C(F)(F)F)c4)cc3)c12`, the growth was 23.6% in the experiment with NCI-H23 lung; 65.5% in the experiment on NCI-H226 lung; 56.7% with NCI-H322M lung; 65.4% in the experiment with HOP-62 NSCLC; 13.1% with NCI-H460 lung; 4.28% (active) in the experiment on HOP-92 NSCLC. The growth with NCI-H522 lung is 11.6%; in the experiment on A549/ATCC NSCLC it was 32.8%; with 786-0 renal, 26.5%; in the experiment with COLO 205 colon, 45.6%.

`Cc1ccc(/C=C2\COc3ccc(O)c(O)c3C2=O)cc1`: the growth was 29.1% in the experiment on NCI-H23 lung; 61.5% in the experiment with NCI-H226 lung; 31.3% in the experiment with NCI-H322M lung; -1.56% (active) with HOP-62 NSCLC; 8.32% (active) in the experiment on NCI-H460 lung; -18% (active) in the experiment with HOP-92 NSCLC. The growth is -74.8% (active) with NCI-H522 lung, 27.4% in the experiment with A549/ATCC NSCLC, -71% (active) in the experiment with 786-0 renal and 30.2% with COLO 205 colon.

`Cc1c(O)c(O)cc2c3c(oc12)CC(c1ccc2c(c1)OCO2)CC3=O` (stereo not given): the growth in the experiment on NCI-H23 lung is 83.4%; in the experiment with NCI-H226 lung, 81.2%; in the experiment with NCI-H322M lung, 90.1%; in the experiment with HOP-62 NSCLC, 75.2%; with NCI-H460 lung it was 93.7%; with HOP-92 NSCLC, -37.4% (active). The growth in the experiment with NCI-H522 lung was 53.3%; in the experiment on A549/ATCC NSCLC, 93.8%; in the experiment with 786-0 renal, 100%; with COLO 205 colon, 103%.

In the case of `COc1ccc2c(c1)c(-c1nc(-c3c[nH]c4c(Cl)nccc34)cs1)cn2C`, the growth with NCI-H23 lung is 73.9%; in the experiment on NCI-H226 lung it was 37.2%; with NCI-H322M lung it was 91.3%; in the experiment on HOP-62 NSCLC, 92.6%; in the experiment with NCI-H460 lung, 31.1%; in the experiment with HOP-92 NSCLC, 76.1%. For the same compound, the growth was 86.6% with NCI-H522 lung, 84.7% in the experiment with A549/ATCC NSCLC, 124% in the experiment with 786-0 renal and 93.9% in the experiment on COLO 205 colon.

`O=C1/C(=C/c2ccc(-c3ccccc3C(F)(F)F)o2)SC(=S)N1CCc1ccc(O)cc1`: the growth with NCI-H23 lung was 78.2%; in the experiment on NCI-H226 lung, 90.2%; with NCI-H322M lung, 75.6%; in the experiment with HOP-62 NSCLC, 50.2%; with NCI-H460 lung it was 48.3%; with HOP-92 NSCLC it was 61%. Also, the growth was -11% (active) with NCI-H522 lung, 45.7% with A549/ATCC NSCLC, 65% with 786-0 renal and 48.1% with COLO 205 colon.

Regarding `C=CCN1C=CC(=O)[C@H](O[Si](C)(C)C(C)(C)C)[C@@H]1/C=C/c1ccccc1`, the growth is -71.6% [100 µM] (active) in the experiment with NCI-H23 lung; -65.3% [100 µM] (active) in the experiment on NCI-H226 lung; -59.2% [100 µM] (active) in the experiment with NCI-H322M lung; -88.9% [100 µM] (active) in the experiment on HOP-62 NSCLC; -49.3% [100 µM] (active) in the experiment with NCI-H460 lung; -89.7% [100 µM] (active) in the experiment on HOP-92 NSCLC. The growth with NCI-H522 lung is -39.1% [100 µM] (active); in the experiment with A549/ATCC NSCLC, -40.4% [100 µM] (active); in the experiment on 786-0 renal it was -88.2% [100 µM] (active); in the experiment with COLO 205 colon, -64% [100 µM] (active).

For `N#Cc1ccccc1OCC(=O)Nc1nc2c(s1)COc1ccccc1-2`, the growth in the experiment on NCI-H23 lung is 99.3%; in the experiment with NCI-H226 lung it was 93.2%; in the experiment on NCI-H322M lung it was 102%; in the experiment on HOP-62 NSCLC, 105%; in the experiment on NCI-H460 lung it was 107%; in the experiment with HOP-92 NSCLC, 106%. Moreover, the growth is 103% with NCI-H522 lung, 98.9% in the experiment on A549/ATCC NSCLC, 102% in the experiment on 786-0 renal and 105% in the experiment with COLO 205 colon.

For the compound `O=C1CCc2c(sc3[nH]c(=S)n(Cc4ccc(Cl)cc4)c(=O)c23)C1`, the growth in the experiment on NCI-H23 lung was -12.9% (active); with NCI-H226 lung, -8.6% (active); with NCI-H322M lung, 11.4%; in the experiment on HOP-62 NSCLC it was -11.5% (active); in the experiment on NCI-H460 lung, 5.05% (active); in the experiment with HOP-92 NSCLC, -44.2% (active). In addition, the growth in the experiment with NCI-H522 lung is -18.6% (active); in the experiment on A549/ATCC NSCLC, 5.35% (active); in the experiment on 786-0 renal it was 21%; with COLO 205 colon, -67.5% (active).

With `CCCCCCCCN(CCCCCCCC)CC(O)c1cc(Cl)ccc1OC` (stereo not given), the growth in the experiment on NCI-H23 lung was 56%; in the experiment with NCI-H226 lung it was 62%; in the experiment on NCI-H322M lung, 94.7%; in the experiment with HOP-62 NSCLC it was 80.8%; in the experiment on NCI-H460 lung, 62.6%; in the experiment with HOP-92 NSCLC, 66%. The growth in the experiment with NCI-H522 lung was 68%; in the experiment with A549/ATCC NSCLC it was 83.9%; with 786-0 renal it was 72.7%; in the experiment with COLO 205 colon, 55.5%.

For the compound `CCOC(=O)c1cnn(-c2ccc(S(N)(=O)=O)cc2)c1N`, the growth in the experiment with NCI-H23 lung was 95.5%; in the experiment on NCI-H226 lung it was 92%; in the experiment on NCI-H322M lung, 99.8%; with HOP-62 NSCLC, 95.9%; in the experiment on NCI-H460 lung it was 104%; in the experiment on HOP-92 NSCLC, 105%. Besides, the growth in the experiment on NCI-H522 lung is 96.2%; in the experiment on A549/ATCC NSCLC, 103%; in the experiment with 786-0 renal, 95.6%; with COLO 205 colon it was 140%.

As for `C[C@]12CCc3c(ccc4cc(O)ccc34)[C@@H]1C[C@H](O)[C@@H]2O`, the growth in the experiment with NCI-H23 lung was 94.2%; in the experiment with NCI-H226 lung, 94.7%; in the experiment with NCI-H322M lung it was 107%; in the experiment on HOP-62 NSCLC it was 91.7%; with NCI-H460 lung, 97.8%; in the experiment with HOP-92 NSCLC, 85.6%. Further, the growth in the experiment with NCI-H522 lung was 98.1%; with A549/ATCC NSCLC it was 106%; in the experiment with 786-0 renal, 111%; with COLO 205 colon, 109%.
